Results taken from PubChem BioAssay AID1347075 (National Center for Advancing Translational Sciences (NCATS), 2019).
The campaign covered roughly 400,000 compounds. About 5,500 (1.4%) were called active. Inconclusive results (about 9%) are left out. Calls come from the whole dose curve; as a rule, active = well fitted cell-killing curve with a large enough effect; inconclusive = small, poorly fitted or top-dose-only effect, or effect the other way; inactive = flat fitted curve, though single readings scatter. What follows is part of a selection rich in actives, with near analogues and random picks from the rest.

Assay: qHTS assay for MDR1-selective chemotherapeutics: Primary screen using the parental adenocarcinoma cell KB-3-1; note: nearly all actives have a fitted effect of over 60% in size
Details: KB-3-1 viability, CellTiter-Glo ATP luminescence, 72 h; series mostly up to 46.1 µM; activity change, negative = cytotoxic: at the top concentration
In short: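 Screening of KB-3-1 cells (DMEM, 10% FBS, phenol-red free) ran from lowest to highest compound concentration; after 72 h at 37 °C viability was read luminescently and curves fitted.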
% is set by controls: 0 for no effect and ±100 for the full control effect; potency is the fitted concentration of half-maximal effect.

**Q.** For `COc1ccc2nc(N3CCN(C(=O)c4ccc([N+](=O)[O-])o4)CC3)sc2c1`, which Potency is on record?
**A.** 16.4 µM (active)

**Q.** Which “activity change, negative = cytotoxic” value does the source give for `CS(=O)(=O)Nc1ccc(C(=O)N2CCCC2)cc1` here?
**A.** -5.39% (inactive)

**Q.** Which “activity change, negative = cytotoxic” value does the source give for `CCCCOc1ccc(NC(=O)c2cc3c(n(-c4ccc(Cl)cc4)c2=O)CCCC3=O)cc1` here?
**A.** -11.6% (inactive)

**Q.** With `COCCNc1nc(-n2nc(C)cc2C)nc2sc3c(c12)CCCC3` as the compound, how does the Potency read?
**A.** 11.6 µM (active)

**Q.** Which “activity change, negative = cytotoxic” value does the source give for `Cc1cn(C)c(CC(=O)NCc2ccccc2)c1C(=O)O` here?
**A.** 0.565% (inactive)

**Q.** For `CCOC(=O)/C(=C\c1ccc([N+](=O)[O-])cc1)C(=O)c1cc(C(C)=O)c(Nc2ccccc2)s1`, which Potency is on record?
**A.** 3.26 µM (active)

**Q.** With `O=C1CC(c2nnc(Cc3ccc(Cl)cc3)o2)CN1c1ccccc1` (stereo not drawn) as the compound, how does the “activity change, negative = cytotoxic” value read?
**A.** 0.612% (inactive)

**Q.** For `[O-][n+]1ccc(OCc2ccccc2)cc1`, which “activity change, negative = cytotoxic” value is on record?
**A.** 3.6% (inactive)

**Q.** For `Cc1c2cnn(CC(=O)NCc3ccccn3)c(=O)c2c(C)n1Cc1ccc(Cl)cc1`, which “activity change, negative = cytotoxic” value is on record?
**A.** 9.63% (inactive)

**Q.** Which “activity change, negative = cytotoxic” value does the source give for `CCCc1nc2scc(-c3ccc(C)cc3)c2c(=O)n1N` here?
**A.** -2.91% (inactive)

**Q.** With `CCCCn1cc(S(=O)(=O)c2ccc(OCC)cc2)c(=O)c2cc(OC)c(OC)cc21` as the compound, how does the “activity change, negative = cytotoxic” value read?
**A.** 3.26% (inactive)

**Q.** For `COc1ccccc1NC(=O)C1=C(C)Nc2ncnn2C1c1sccc1C` (stereo not drawn), which “activity change, negative = cytotoxic” value is on record?
**A.** -2.47% (inactive)

**Q.** With `CC(=O)c1c(C)[nH]c(C(=O)COC(=O)CCOc2ccc(C)cc2)c1C` as the compound, how does the “activity change, negative = cytotoxic” value read?
**A.** -18.7% (inactive)

**Q.** For `COc1ccc(C)cc1N(CC(=O)N1CCC(C)CC1)S(=O)(=O)c1ccc(C)cc1`, which “activity change, negative = cytotoxic” value is on record?
**A.** 19.4% (inactive)

**Q.** Which “activity change, negative = cytotoxic” value does the source give for `CC(C)CC(=O)NCC(c1ccc2c(c1)OCO2)N1CCN(c2ccc(F)cc2)CC1` (stereo not drawn) here?
**A.** -5.63% (inactive)

**Q.** With `CCc1ccccc1NC(=O)Cc1ccc(NC(=O)N2CCCCc3ccccc32)cc1` as the compound, how does the “activity change, negative = cytotoxic” value read?
**A.** 0% (inactive)

**Q.** With `CCOC(=O)c1ccc(NC(=O)Cn2c(=O)cc(C)c3c(C)nn(-c4cccc(F)c4)c32)cc1` as the compound, how does the “activity change, negative = cytotoxic” value read?
**A.** 0.642% (inactive)

**Q.** Which “activity change, negative = cytotoxic” value does the source give for `CCOCCn1ccc2c(OCC(=O)NCc3ccc(C)cc3)cccc2c1=O` here?
**A.** 7.56% (inactive)

**Q.** With `CCC(C)(C)c1ccc(OCC(=O)N(C)C)c(C(C)(C)CC)c1` as the compound, how does the Potency read?
**A.** 16.4 µM (active)

**Q.** For `O=C(Nc1ncc([N+](=O)[O-])s1)C1COc2ccccc2O1` (stereo not drawn), which Potency is on record?
**A.** 16.4 µM (active)

**Q.** With `COc1ccc(OC)c(S(=O)(=O)Nc2cccc(-c3ccc4nncn4n3)c2)c1` as the compound, how does the “activity change, negative = cytotoxic” value read?
**A.** -7.93% (inactive)

**Q.** For `CC1=C(C(=O)Nc2ccccc2Cl)C(c2cccs2)n2ncnc2N1` (stereo not drawn), which “activity change, negative = cytotoxic” value is on record?
**A.** -2.1% (inactive)

**Q.** Which “activity change, negative = cytotoxic” value does the source give for `Cn1c(=O)c2c(ncn2CCc2ccccc2)n(C)c1=O` here?
**A.** 0.55% (inactive)

**Q.** With `O=C(Nc1ccc2nc(SCC(=O)N3CCc4ccccc43)sc2c1)c1ccccc1F` as the compound, how does the “activity change, negative = cytotoxic” value read?
**A.** 9.11% (inactive)

**Q.** With `Cc1ccc(CNC(=O)CCC(=O)N2Cc3ccccc3Oc3ncccc32)cc1` as the compound, how does the “activity change, negative = cytotoxic” value read?
**A.** -0.423% (inactive)

**Q.** For `CCc1nc(C)ccc1OCC(=O)N(CC)CC`, which “activity change, negative = cytotoxic” value is on record?
**A.** -4.05% (inactive)

**Q.** With `CCN(CC)c1ccc(NS(=O)(=O)c2cc(-c3cc(C)no3)ccc2C)c(C)c1` as the compound, how does the “activity change, negative = cytotoxic” value read?
**A.** -19.5% (inactive)

**Q.** Which Potency does the source give for `C/C(=N\NC(=O)c1ccoc1C)c1ccccc1O` here?
**A.** 14.6 µM (active)

**Q.** Which “activity change, negative = cytotoxic” value does the source give for `Cc1ccc([N+](=O)[O-])cc1S(=O)(=O)N1CCCN(C)CC1` here?
**A.** 13.9% (inactive)

**Q.** With `Cc1cc(C)nc(NS(=O)(=O)c2ccc(NC(=O)c3cc(=O)c4ccc(C)c(C)c4o3)cc2)n1` as the compound, how does the “activity change, negative = cytotoxic” value read?
**A.** -0.0966% (inactive)

**Q.** For `COc1ccc(O)c(/C=N/N=C/c2cccc([N+](=O)[O-])c2)c1`, which “activity change, negative = cytotoxic” value is on record?
**A.** 4.17% (inactive)

**Q.** With `CC1CN(S(=O)(=O)c2ccc(C(=O)Nc3sccc3C(N)=O)cc2)CC(C)O1` (stereo not drawn) as the compound, how does the “activity change, negative = cytotoxic” value read?
**A.** -4.42% (inactive)

**Q.** Which “activity change, negative = cytotoxic” value does the source give for `Cc1ccc(OCC(=O)OCc2cc(=O)n3nc(C4CC4)sc3n2)cc1` here?
**A.** 0.043% (inactive)

**Q.** For `COc1ccc(NC(=O)c2ccc3nc(CCc4ccccc4)oc3c2)c(OC)c1`, which “activity change, negative = cytotoxic” value is on record?
**A.** -1.55% (inactive)

**Q.** Which “activity change, negative = cytotoxic” value does the source give for `CCCN(CCC)c1c([N+](=O)[O-])c(=O)oc2ccccc12` here?
**A.** 8.54% (inactive)

**Q.** With `CC1(C(=O)NCc2ccco2)Cc2c(-c3ccc4c(c3)OCO4)ccnc2O1` (stereo not drawn) as the compound, how does the Potency read?
**A.** 2.59 µM (active)

**Q.** For `Cc1ccc2c(c1)-c1c(cnn1CC(=O)Nc1ccccc1C#N)CO2`, which “activity change, negative = cytotoxic” value is on record?
**A.** -1.57% (inactive)

**Q.** With `CC(NC(=O)CSc1nc2c(cc1C#N)CN(C)CC2)c1ccccc1` (stereo not drawn) as the compound, how does the “activity change, negative = cytotoxic” value read?
**A.** -1.09% (inactive)

**Q.** Which “activity change, negative = cytotoxic” value does the source give for `CC(=O)c1ccc(NC(=O)COc2ccccc2-c2nc(-c3ccccc3)no2)cc1` here?
**A.** 17.8% (inactive)

**Q.** With `CCCCC(=O)NC(c1ccc(OC)c(OC)c1)c1ccc2cccnc2c1O` (stereo not drawn) as the compound, how does the Potency read?
**A.** 5.8 µM (active)

**Q.** Which “activity change, negative = cytotoxic” value does the source give for `NC(=O)CSc1nc2c(oc3ccccc32)c(=O)n1Cc1ccccc1` here?
**A.** 1.42% (inactive)

**Q.** With `Cc1ccc(S(=O)(=O)N2CCN(c3nc(-n4cnc5ccccc54)nc4ccccc34)CC2)cc1` as the compound, how does the “activity change, negative = cytotoxic” value read?
**A.** 17.8% (inactive)

**Q.** With `COc1cc(NC(=O)Cn2nc(-c3ccc(C)c(C)c3)ccc2=O)cc(OC)c1` as the compound, how does the “activity change, negative = cytotoxic” value read?
**A.** 5.25% (inactive)

**Q.** Which “activity change, negative = cytotoxic” value does the source give for `CC1(C(=O)Nc2cccnc2)Cc2c(-c3ccccc3)ccnc2O1` (stereo not drawn) here?
**A.** -2.18% (inactive)

**Q.** For `O=C(NCC(c1ccc(Cl)cc1)N1CCOCC1)c1ccccc1F` (stereo not drawn), which “activity change, negative = cytotoxic” value is on record?
**A.** -21.3% (inactive)

**Q.** With `O=C(Nc1cccc(Cl)c1)c1csnn1` as the compound, how does the “activity change, negative = cytotoxic” value read?
**A.** 1.29% (inactive)

**Q.** Which Potency does the source give for `COc1cc(OC)c2c(-c3cccc(-c4cccc(N)c4)c3)cc(=O)oc2c1` here?
**A.** 4.11 µM (active)

**Q.** With `N#CC1=C(N)Oc2cc(O)ccc2C1C1CCCCC1` (stereo not drawn) as the compound, how does the “activity change, negative = cytotoxic” value read?
**A.** 0% (inactive)
